Reference: the supplement of paper PMC3545927
The other results are listed elsewhere or left out. No count for the full screen is at hand.

Molecular target: furin, P09958
Assay: furin cleavage Z-score vs untreated control; higher = more cleavage, active = 3.5 or more, inactive = 1 or less, 8 variable residues between constant flanks
In short: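 Furin cleavage was scored on 8-mer peptides joined to a cDNA oligonucleotide and bound to magnetic beads at the N-terminus. Digestion with purified furin (1:10 enzyme:substrate, 0.01 ml, 50 mM HEPES pH 7.5, CaCl2, NaCl) lasted 7.5, 15 or 30 min. Freed DNA was tagged with adapters by PCR, sequenced and counted; the cleavage Z-score is the lowess-adjusted log count versus furin-free reactions, scaled by median absolute deviation.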

Chain of furin, P09958 (P09958 whole entry): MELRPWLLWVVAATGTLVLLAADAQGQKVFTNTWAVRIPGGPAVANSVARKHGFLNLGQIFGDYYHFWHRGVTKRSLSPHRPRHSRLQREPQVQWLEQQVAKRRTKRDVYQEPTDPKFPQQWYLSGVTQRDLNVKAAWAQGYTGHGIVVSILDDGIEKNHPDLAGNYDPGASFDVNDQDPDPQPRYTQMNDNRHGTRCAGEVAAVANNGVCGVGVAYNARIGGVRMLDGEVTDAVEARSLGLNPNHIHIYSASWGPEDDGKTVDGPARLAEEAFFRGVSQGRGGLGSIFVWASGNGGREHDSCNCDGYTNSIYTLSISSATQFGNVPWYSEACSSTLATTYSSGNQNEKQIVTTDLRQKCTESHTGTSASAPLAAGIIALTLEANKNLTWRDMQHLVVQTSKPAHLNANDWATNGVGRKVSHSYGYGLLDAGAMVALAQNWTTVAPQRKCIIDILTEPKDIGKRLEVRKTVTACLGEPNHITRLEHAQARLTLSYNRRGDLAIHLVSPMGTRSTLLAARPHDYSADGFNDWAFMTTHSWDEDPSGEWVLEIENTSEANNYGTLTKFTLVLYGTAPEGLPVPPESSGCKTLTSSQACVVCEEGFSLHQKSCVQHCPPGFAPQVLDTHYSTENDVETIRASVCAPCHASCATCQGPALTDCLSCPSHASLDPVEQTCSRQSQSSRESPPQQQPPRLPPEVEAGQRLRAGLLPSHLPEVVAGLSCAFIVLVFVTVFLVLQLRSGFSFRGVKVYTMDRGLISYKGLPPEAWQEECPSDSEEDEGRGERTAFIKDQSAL

Row | Sequence | furin cleavage Z-score (7.5 min) | furin cleavage Z-score (15 min) | furin cleavage Z-score (30 min)
1 | CAIRMYVGGVAGNASASA [HC475] | -0.513 (inactive) | -1.17 (inactive) | -0.0738 (inactive)
2 | CAWHYPPKPCAGNASASA [HC404] | 2.21 | 0.243 (inactive) | -0.391 (inactive)
3 | CADSSVLCECAGNASASA [HC917] | -0.488 (inactive) | 0.33 (inactive) | -0.601 (inactive)
4 | CAEVVTATWVAGNASASA [HC141] | 0.437 (inactive) | 0.0461 (inactive) | -0.276 (inactive)
5 | CAETWKKPDYAGNASASA [HC1310] | -0.221 (inactive) | -1.55 (inactive) | -1.15 (inactive)
6 | CAVVCCSMKYAGNASASA [HC2074] | 0.109 (inactive) | 0.25 (inactive) | 0.72 (inactive)
7 | CAVVACSMSYAGNASASA [HC2023] | 1.53 | 0.103 (inactive) | 1.35
8 | CASRSRRRRRAGNASASA [FS-1490] | 8.08 (active) | 8.87 (active) | 7.6 (active)
9 | CASKGRIRRRAGNASASA [FS-1081] | 8.99 (active) | 8.1 (active) | 8.52 (active)
10 | CASRGRRRRRAGNASASA [FS-302] | 4.34 (active) | 2.4 | 4.26 (active)
11 | CACVTQTVDFAGNASASA [HC889] | 0.399 (inactive) | -1.73 (inactive) | 0.371 (inactive)
12 | CAIPPLNVRGAGNASASA [HC591] | -2.18 (inactive) | -0.0771 (inactive) | -0.417 (inactive)
